# Only some compounds are listed: those with a hit (about 3.1% of all), similar ones and a draw of the others.
# PAX8 inh HTS = PAX8 transcriptional activity inhibition; RMG-I TPO-luciferase reporter, SteadyGlo, 24 h; inhibition, % at 12.6 µM; hit rate 1.2% among 360,000; AID 652154;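 active = mean replicate inhibition at least 60% with every replicate also reaching 60%; inconclusive = only one of the two criteria is met; inactive = mean below 60% and not all replicates reaching 60%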;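 also: luciferase light reporting Pax8 driven TPO promoter activity; plate controls were median of neutral control wells for no effect and mitoxantrone controls for full effect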
# LGR2 inh = Drosophila LGR2 receptor signaling inhibition; hit rate 0.35% among 380,000; HEK293 LGR2, CRE-luciferase, bursicon-stimulated, 4 h; AID 720647; inhibition, % at 9.99 µM;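 active = drop in luminescence signal, shown as inhibition above about 50% in the replicate tests, limit read from the data, passing the limit was not always enough; inconclusive = probably only some replicates passing the limit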;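 also: agonist challenge used bursicon conditioned medium at about half maximal strength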
# LMP1 NFkB inh = inhibitors of Epstein-Barr LMP1-induced NF-kappaB reporter; AID 504558; hit rate 0.69% among 350,000; LMP1-induced NF-kappaB luciferase reporter cells, luminescence; inhibition, % at 12.5 µM; in the data active = inhibition above about 41%; inconclusive = no clear call, values can overlap the other calls;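 also: 0% = neutral control wells and 100% = reference inhibitor control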
# TROY NFkB inh = inhibitors of TROY-dependent NF-kB signaling; Q293 LMP1-TROYcd NF-kB luciferase reporter, 4 h; inhibition, % at 10 µM; hit rate 0.98% among 360,000; AID 1347056;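 active = compounds whose plate-normalised and pattern-corrected inhibition of the luciferase reporter signal at the single screening dose is 50% or more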
# EWS-Fli inh = inhibitors of EWS/Fli oncoprotein transcriptional activity; A673 NR0B1-luciferase reporter, viability-normalised; inhibition, % at 12.6 µM; hit rate 0.67% among 350,000; AID 651661;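 active = mean inhibition of at least 50% after viability correction, with every replicate also passing that limit; inconclusive = mean reaches 50% but only one of two replicates passes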;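 also: firefly luciferase signal divided by Alamar Blue viability fluorescence both relative to DMSO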
# TWEAK Fn14 block = TWEAK-Fn14 signaling inhibition | TWEAK-stimulated Fn14 reporter cells, luciferase luminescence, 8 h | hit rate 2% among 360,000 | AID 1159606 | inhibition, % at 10 µM; in the data active = inhibition above about 50%
# Numbers without * were called inactive; ? = inconclusive; · = not tested or not shown.
SMILES,PAX8 inh HTS,LGR2 inh,LMP1 NFkB inh,TROY NFkB inh,EWS-Fli inh,TWEAK Fn14 block
O=C(CCS(=O)(=O)c1ccc(F)cc1)Nc1nc(-c2ccccn2)cs1,84*,26,11,3,18,12
COc1ccc(CN(C)C(=O)c2cc(-c3ccccc3)nc3ccc(C)cc23)c(OC)c1,53,·,8,11,13,53*
Cc1sc2ncnc(Sc3nnnn3-c3ccc(Cl)cc3)c2c1C,75*,·,5,65*,·,102*
O=C(C1CCC1)N1CC2(C1)[C@H](c1ccccc1)[C@H](CO)N2C(=O)c1cccnc1,·,-3,·,·,0,·
COc1cc(/C=C2\SC(=O)NC2=O)ccc1Oc1ccc([N+](=O)[O-])cc1[N+](=O)[O-],-2,10,8,33,16,63*
COc1ccc(C(=O)/C(=C/c2cccs2)c2nc3ccccc3o2)cc1,-117,·,-12,52*,·,51*
Cc1ccc(S(=O)(=O)N[C@@H]2C=C[C@@H](CC(=O)NCc3ccncn3)O[C@H]2CO)cc1,16,1,·,·,3,·
CC(=O)c1ccccc1-c1csc2ncnc(Sc3nnnn3C)c12,86*,14,-46,-11,8,33
O=C(O/N=C1\CCCc2ccccc21)c1cccs1,-1,-108,-3,80*,-4,-23
Cc1ccccc1NCC(=O)N/N=C/C(Br)=C/c1ccccc1,·,·,-4,20,·,58*
CCOc1ccc(CNC(=O)c2ccc(Sc3ccc(Cl)cc3)c(NC(C)=O)c2)cc1,7,7,17,27,·,28
CCN1/C(=C\c2ccc3cc(C)ccc3[n+]2CC)Sc2cc(C)c(C)cc21,91*,34,29,45,57*,64*
COc1ccc(S(=O)(=O)N2CCCCN3[C@H](CO)[C@H](c4ccc(-c5cccnc5)cc4)[C@@H]3C2)cc1,6,58*,·,·,·,·
O=C1C(=Cc2cn(-c3ccccc3)nc2-c2ccc(OCc3ccc(Cl)cc3)cc2)SC(=S)N1CCS(=O)(=O)O,-13,12,·,18,-10,62*
Cc1nn(C)cc1S(=O)(=O)Nc1ccc2c(c1)OCCO2,14,16,32,82*,-45,77*
C=CCC[C@@H](Cc1ccc(F)cc1)C(=O)OC[C@@H](NC(=O)[C@@H](CC=C)CC(=O)N(CCO)Cc1ccccc1)c1ccccc1,47,·,5,30,1,43
O=C(C[C@H]1C[C@H]2c3cc(NC(=O)Nc4ccccc4)ccc3O[C@H]2[C@H](CO)O1)NCCN1CCCCC1,-9,16,·,·,-6,·
COCC(=O)N(Cc1cc2ccccc2[nH]c1=O)c1ccccc1OC,·,·,-4,·,·,79*
O=C1O[C@H](c2ccccc2)[C@H](c2ccccc2)N2[C@H]1[C@@H](C(=O)N1CCCCCCC1)[C@]1(C(=O)Nc3ccccc31)[C@H]2c1ccccc1OCCO,79*,·,·,·,20,·
O=C(Nc1ccc(F)cc1)N1C[C@@H]2[C@H](c3ccccc31)[C@H](CO)N2C(=O)Cc1ccccn1,-18,18,·,·,-19,·
Cc1ccc(SCc2cc(=O)[nH]c(Nc3nc(C)c4ccc(C)cc4n3)n2)cc1,0,11,18,-13,-10,-2
O=C(c1cccnc1)N1C[C@@H]2[C@H](c3ccccc31)[C@H](CO)N2C(=O)Nc1ccccc1Cl,-10,14,·,·,-6,·
O=C(COC(=O)c1cccs1)c1ccc2c(c1)OCCO2,·,82*,-16,75*,-27,61*
COc1ccc(NC(=O)N2CC(=O)N3[C@@H](CO)[C@@H](c4ccc(/C=C/c5ccccc5)cc4)[C@@H]3C2)cc1,89*,·,·,·,13,·
CC(C)CC(=O)Nc1ccc(-c2nc3ccccc3c(=O)[nH]2)cc1,-163,·,-11,15,5,61*
SMILES,PAX8 inh HTS,LGR2 inh,LMP1 NFkB inh,TROY NFkB inh,EWS-Fli inh,TWEAK Fn14 block
O=C(Nc1ccc2c(c1)OCCO2)c1ccccn1,20,77*,48*,57*,30,79*
Cc1ccccc1-c1ccc2c(c1)O[C@H](CN(C)C(=O)C1CC1)[C@H](C)CN([C@H](C)CO)S2(=O)=O,·,0,·,·,5,·
O=C(Nc1cccnc1)c1ccc(CN2CCc3ccccc3C2)cc1,7,·,13,28,·,29
CCC(=O)N(C)C[C@H]1Oc2cc(-c3ccc(OC)cc3)ccc2S(=O)(=O)N([C@@H](C)CO)C[C@H]1C,15,0,·,·,-2,·
CCC(=O)c1ccc(OCC(=O)Nc2nc(-c3cccnc3)cs2)cc1,14,-6,3,23,9,27
CO[C@@H]1CN(C)C(=O)c2cc(NC(=O)Nc3cc(F)ccc3F)ccc2OC[C@@H](C)N(C(=O)c2cnccn2)C[C@@H]1C,1,5,·,·,2,·
CO[C@H]1CN(C)C(=O)c2cc(NC(=O)Nc3cccc(F)c3)ccc2OC[C@@H](C)N(C(C)=O)C[C@H]1C,·,-5,·,·,0,·
CCCNC(=O)Nc1ccc2c(c1)C(=O)N(C)[C@@H]1CC[C@@H](CC(=O)NC3CCC3)O[C@H]1CO2,-4,-3,·,·,-10,·
S=C(Nc1ccccc1)Nc1ccc(OCc2ccccc2)cc1,-14,·,-3,-33,·,-16
Cc1cccc(NC(=O)NC(C)CCc2ccccc2)c1 (stereo not drawn),-36,-24,-16,-26,-22,-14
C[C@H](CO)N1C[C@H](C)[C@@H](CN(C)Cc2ccc(C(F)(F)F)cc2)Oc2ccc(NC(=O)NC3CCCCC3)cc2CC1=O,·,9,·,·,11,·
C[C@H]1CN([C@@H](C)CO)S(=O)(=O)c2ccc(C3=CCCC3)cc2O[C@H]1CN(C)C(=O)C1CC1,·,-6,·,·,-6,·
O=C([C@H]1N[C@H]2c3ccc(-c4ccc(F)cc4)c(=O)n3C[C@H]2[C@@H]1CO)N1CCOCC1,-7,-3,·,·,-5,·
O=c1c2c(C(F)(F)F)cc(C(F)(F)F)nc2[nH]n1-c1ccccc1,·,-14,5,10,-8,-15
CC(C)NC(=O)N1[C@H](CO)[C@@H](c2ccccc2)C12CN(C(=O)Cc1ccccc1)C2,-1,6,·,·,3,·
Cc1ccc(NS(=O)(=O)c2cccc([N+](=O)[O-])c2)nc1,-6,16,-3,-4,-13,2
COC1=CC(=O)c2nc(Cl)ccc2C1=O,107*,80*,·,3,40,94*
Cc1ccnc(NC(=O)c2cccc(NC(=O)c3ccc(Cl)c(Cl)c3)c2)c1,-37,-41,86*,-19,-25,-7
C[C@@H]1CN([C@@H](C)CO)C(=O)c2cc(NC(=O)Nc3ccc(C(F)(F)F)cc3)ccc2O[C@H]1CN(C)C(=O)NC1CCCCC1,3,-5,·,·,-4,·

# Source: PubChem BioAssay
